Results published in PubChem BioAssay (Tox21).
Active and inactive are the calls of the source. The call rests on the fitted dose curve.
On the % scale 0 is the no-effect control and ±100 the full control effect.

Each compound was assayed against Acetylcholinesterase (Homo sapiens) (UniProt P22303) (assay: Acetylcholinesterase (AChE) small molecule antagonists: enzyme-based qHTS assay with human liver microsomes (AID 1347399; further: nearly all actives have a fitted effect of over 60% in size)). Details: Potency: qHTS inhibition; outcome: qHTS inhibition; series mostly up to 115 µM; activity change, negative = inhibition: at the top concentration.
Sequence of Acetylcholinesterase (Homo sapiens) (P22303 whole entry, looked up): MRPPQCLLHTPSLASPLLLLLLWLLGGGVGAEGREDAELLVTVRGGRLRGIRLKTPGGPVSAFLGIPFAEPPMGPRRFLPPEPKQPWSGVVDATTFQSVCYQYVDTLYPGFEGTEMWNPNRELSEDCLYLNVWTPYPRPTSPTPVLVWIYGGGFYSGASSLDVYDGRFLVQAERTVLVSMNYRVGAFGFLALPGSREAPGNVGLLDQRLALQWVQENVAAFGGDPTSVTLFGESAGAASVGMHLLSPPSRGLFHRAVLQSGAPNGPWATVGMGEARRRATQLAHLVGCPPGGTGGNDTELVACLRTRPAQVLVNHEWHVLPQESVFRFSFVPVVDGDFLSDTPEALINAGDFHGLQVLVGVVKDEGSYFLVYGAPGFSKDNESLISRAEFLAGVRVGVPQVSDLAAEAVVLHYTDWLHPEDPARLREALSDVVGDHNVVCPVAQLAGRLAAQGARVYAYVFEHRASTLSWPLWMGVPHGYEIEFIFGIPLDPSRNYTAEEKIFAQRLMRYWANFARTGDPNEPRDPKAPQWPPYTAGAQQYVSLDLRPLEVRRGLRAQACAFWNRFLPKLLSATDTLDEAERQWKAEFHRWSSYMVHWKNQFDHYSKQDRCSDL
Outline: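 Recombinant human AChE (50 mU/mL in the enzyme mix) and human liver microsomes (0.25 mg/mL final) were preincubated with compound and NADPH (0.25 mg/mL final) for 30 min at 37 C. Acetylthiocholine/DTNB was then added; thiocholine was read colorimetrically after 10 min at room temperature.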
`CCOCCOCCOCCO` was tested, and the Potency was “inactive”. With `CCCCCCCCCCCC(=O)OCC(O)CO` (stereo not given) the “activity change, negative = inhibition” value was 1.41% (inactive). With `Cc1cccc(C(C)(C)C)c1O` the “activity change, negative = inhibition” value was -1.57% (inactive). For `O=C(O)CCNC(=O)c1ccc(N=Nc2ccc(O)c(C(=O)O)c2)cc1`, the “activity change, negative = inhibition” value was 8.45% [at 53 µM] (inactive). In the case of `CCN(CC)CC1CCCCN1CC(=O)N1c2ccccc2C(=O)Nc2cccnc21` (stereo not given), the “activity change, negative = inhibition” value is reported as -3.83% [at 53 µM] (inactive). `O=[N+]([O-])c1c(Cl)cc(Cl)cc1Cl` was tested, and the “activity change, negative = inhibition” value was -1.69% (inactive). In the case of `CCCC(=O)O[C@]1(C(=O)CO)CC[C@H]2[C@@H]3CCC4=CC(=O)CC[C@]4(C)[C@H]3[C@@H](O)C[C@@]21C`, the “activity change, negative = inhibition” value is reported as 0.672% [at 53 µM] (inactive). In the case of `c1ccc2cc3c(ccc4ccccc43)cc2c1`, the Potency is reported as “inactive”. `CCOC(=O)C(O)c1ccccc1` (stereo not given) was tested, and the “activity change, negative = inhibition” value was -0.336% [at 53 µM] (inactive). In the case of `C=C(C)C(=O)O`, the Potency is reported as “inactive”. `Cc1c(-c2cccnc2)c2ccccc2n1CCCCC(=O)O` was tested, and the “activity change, negative = inhibition” value was -0.483% (inactive). With `Cc1nnc(NS(=O)(=O)c2ccc(N)cc2)s1` the Potency was “inactive”. `CCCCCCC(=O)O` was tested, and the Potency was “inactive”. In the case of `O=C(O)C1CCC(C(=O)O)CC1` (stereo not given), the “activity change, negative = inhibition” value is reported as -0.291% (inactive). In the case of `CC(=O)CC(C)(C)O`, the Potency is reported as “inactive”. In the case of `CCOC(=O)/C=C\C(=O)OCC`, the Potency is reported as “inactive”. In the case of `O=C(NC(Cc1cc(=O)[nH]c2ccccc12)C(=O)O)c1ccc(Cl)cc1` (stereo not given), the “activity change, negative = inhibition” value is reported as 0.168% [at 53 µM] (inactive). `CC(=O)c1ccc(Cl)c(Cl)c1Cl` was tested, and the “activity change, negative = inhibition” value was -2.69% (inactive). For `CC1=C(C)S(=O)(=O)CCS1(=O)=O`, the Potency was “inactive”. `C=CC(=O)OCCOC1C2CCC1C1CC=CC12` (stereo not given) was tested, and the activity change, negative = inhibition was 0.164% [at 23.6 µM] (inactive). `CCCCCCCCCCCC[N+](C)(C)CC(=O)[O-]` was tested, and the “activity change, negative = inhibition” value was 1.3% (inactive). With `C#CC(C)(O)CC(C)C` (stereo not given) the “activity change, negative = inhibition” value was 0.696% (inactive). For `Cc1cccc(Nc2cc(Cl)nc(SCC(=O)O)n2)c1C`, the Potency was “inactive”. `CN(C)CCCNCCCN(C)C` was tested, and the “activity change, negative = inhibition” value was -0.163% (inactive). `CC(C)c1ccc(O)c(C(C)C)c1` was tested, and the “activity change, negative = inhibition” value was 0.306% (inactive). With `CC(=O)/C=C/C1=C(C)CCCC1(C)C` the Potency was “inactive”. For `O=C(Nc1ccc(C(=O)O)c(O)c1)c1ccccc1`, the “activity change, negative = inhibition” value was 16% [at 53 µM] (inactive). In the case of `O=C1c2cccc(O)c2C(=O)c2c(O)cc(CO)cc21`, the “activity change, negative = inhibition” value is reported as -4.13% (inactive). For `COC(=O)OC`, the Potency was “inactive”. With `Cc1cc(C)c(C)c(C)c1` the “activity change, negative = inhibition” value was 0.0702% (inactive). In the case of `C=C(c1ccc(C(=O)O)cc1)c1cc2c(cc1C)C(C)(C)CCC2(C)C`, the Potency is reported as “inactive”. In the case of `COc1cc(/C=C/c2ccccc2)oc(=O)c1`, the “activity change, negative = inhibition” value is reported as 0.171% (inactive). `Cc1ccc2c(n1)Oc1ccc(C(C)C(=O)OCC(=O)N(C)C)cc1C2` (stereo not given) was tested, and the Potency was “inactive”. For `CC(CN(CCN(CC(C)OCCO)CC(C)OCCO)CC(C)OCCO)OCCO` (stereo not given), the “activity change, negative = inhibition” value was -0.409% (inactive). `NC(CSCC(=O)O)C(=O)O` (stereo not given) was tested, and the “activity change, negative = inhibition” value was 1.01% [at 53 µM] (inactive). For `Nc1cccc(O)c1`, the “activity change, negative = inhibition” value was -2.5% (inactive). `C=CCCCCCCCCO` was tested, and the “activity change, negative = inhibition” value was 0% (inactive). In the case of `Nc1nccs1`, the “activity change, negative = inhibition” value is reported as 0.682% (inactive). For `NC(=O)c1cnccn1`, the Potency was “inactive”. In the case of `CCN(CCC#N)c1ccc(N=Nc2ccc([N+](=O)[O-])cc2)cc1`, the “activity change, negative = inhibition” value is reported as 4.23% (inactive).
